Measured values from the supplement of paper PMC10849652.
Of roughly 7,900 targets only a part is listed; those with a hit were picked by preference. About 0.6% of all pairs of compound and target were hits.

Columns and labels:
Experiment in all cases: log2 fold change, soluble protein after heating vs DMSO (PISA); higher = thermal stabilisation; K562 cells, 10 uM, 30 min; active = over 0.2 and 3.5 SD of the protein, either way, in both replicates (recomputed)
[1] = compound: C1COCCN1CCN2C3=CC=CC=C3N=C2NC(=O)C4=CC(=CC=C4)[N+](=O)[O-] [IRAK-1-4 Inhibitor I]
How it was run: (§1)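 K562 cells (2×10^6 cells/mL) were treated with 10 μM compound for 30 min, and aliquots were heated for 3 min over 48°C-58°C. Pooled aliquots were extracted in PBS with 0.5% NP-40 at 4°C, and the supernatant after 21,000xg for 90 min was measured by TMTpro 16plex LC-MS/MS with channel sums equalised. Reported thermal stability, relative to control samples and from duplicates, is a log2 fold change.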

[2] = compound: C=CC(=O)N1CCC[C@@H](n2nc(-c3ccc(Oc4ccccc4)cc3)c3c(N)ncnc32)C1 [ibrutinib]
How it was run: as §1

[3] = compound: CC(=O)c1cnc2ccc(-c3cc(Cl)c(O)c(Cl)c3)nc2c1N[C@H]1CC[C@H](CN(C)C)CC1
How it was run: as §1

[4] = compound: CC(C)(C)Cn1c(N)nc2ccc(-c3[nH]c(C(C)(C)C)nc3-c3ccc(F)cc3)nc21 [ralimetinib]
How it was run: as §1

[5] = compound: CC(C)(O)CC(=O)NCCn1ccc2ncnc(Nc3ccc(Oc4cccc(C(F)(F)F)c4)c(Cl)c3)c21
How it was run: as §1

[6] = compound: CC(C)C1=C2N=C(C=C(N2N=C1)NCC3=CC=CC=C3)NCCCCCCN
How it was run: as §1

[7] = compound: CC(C)C[C@@H](C=O)NC(=O)[C@H](CC(C)C)NC(=O)[C@H](CC(C)C)NC(=O)OCc1ccccc1
How it was run: as §1

[8] = compound: CC(C)N(C[C@H]1O[C@@H](n2cnc3c(N)ncnc32)[C@H](O)[C@@H]1O)[C@H]1C[C@@H](CCc2nc3cc(C(C)(C)C)ccc3[nH]2)C1 [pinometostat]
How it was run: as §1

[9] = compound: CC1=C(C(CC(=O)N1)C2=CC=C(C=C2)C(F)(F)F)C(=O)NC3=C(C=C4C(=C3)C=NN4)F
How it was run: as §1

[10] = compound: CC1=C(C2=C(C=C1)C(=O)C3=CC=CC=C3N2CCCN)C
How it was run: as §1

[11] = compound: CC1=C(C=C(C=C1)NC(=O)C2=CC(=CC=C2)C(C)(C)C#N)NC3=CC4=C(C=C3)N=CN(C4=O)C
How it was run: as §1

[12] = compound: CC1=C(C=C(C=C1)NC(=O)C2=CC(=CC=C2)N(C)C)NC(=O)C3=CC=C(C=C3)O
How it was run: as §1

[13] = compound: CC1=CC=C(C=C1)SC2=C3C=C(SC3=CN=C2)C(=O)N
How it was run: as §1

[14] = compound: CC1=NC(=CC=C1)C2=C(N=C(N2)C(C)(C)C)C3=CC4=NC=CN=C4C=C3
How it was run: as §1

[15] = compound: CCCCN(Cc1ccc(C(=O)NO)cc1)C(=O)Nc1ccccc1 [Nexturastat A]
How it was run: as §1

[16] = compound: CCCS(=O)(=O)Nc1ccc(F)c(C(=O)c2c[nH]c3ncc(-c4ccc(Cl)cc4)cc23)c1F [vemurafenib]
How it was run: as §1

[17] = compound: CCCS(=O)(=O)Nc1ccc(F)c(C(=O)c2c[nH]c3ncc(Cl)cc23)c1F
How it was run: as §1

[18] = compound: CCCc1cc(C)[nH]c(=O)c1CNC(=O)c1cc(-c2ccnc(N3CCN(C)CC3)c2)cc2c1cnn2C(C)C
How it was run: as §1

[19] = compound: CCN(CC)Cc1ccc2cc(COC(=O)Nc3ccc(C(=O)NO)cc3)ccc2c1 [givinostat]
How it was run: as §1

[20] = compound: CCN(CCCOc1ccc2c(Nc3cc(CC(=O)Nc4cccc(F)c4)[nH]n3)ncnc2c1)CCOP(=O)(O)O [barasertib]
How it was run: as §1

Measured: log2 fold change

RRP12 (UniProt Q5JTH9)
inactive: [1] -0.018 | [2] -0.1 | [3] 0.201 | [4] 0.331 | [5] 0.006 | [6] 0.272 | [7] 0.243 | [8] 0.315 | [9] -0.051 | [10] -0.107 | [11] 0.036 | [12] -0.012 | [13] 0.094 | [14] -0.043 | [15] 0.371 | [16] -0.087 | [17] -0.012 | [18] 0.074 | [19] 0.209 | [20] -0.018

RABGAP1L isoform 3 (UniProt Q5R372)
inactive: [1] 0.057 | [2] 0.02 | [3] 0.011 | [4] -0.012 | [5] -0.206 | [6] -0.068 | [7] -0.034 | [8] -0.006 | [9] -0.137 | [10] 0.055 | [11] 0.002 | [12] 0.018 | [13] 0.018 | [14] -0.005 | [15] -0.058 | [16] -0.008 | [17] 0.073 | [18] 0.03 | [19] 0.034 | [20] 0.022

SH3GL1 (UniProt Q99961)
UniProt Q99961, sequence (Q99961 whole entry, looked up): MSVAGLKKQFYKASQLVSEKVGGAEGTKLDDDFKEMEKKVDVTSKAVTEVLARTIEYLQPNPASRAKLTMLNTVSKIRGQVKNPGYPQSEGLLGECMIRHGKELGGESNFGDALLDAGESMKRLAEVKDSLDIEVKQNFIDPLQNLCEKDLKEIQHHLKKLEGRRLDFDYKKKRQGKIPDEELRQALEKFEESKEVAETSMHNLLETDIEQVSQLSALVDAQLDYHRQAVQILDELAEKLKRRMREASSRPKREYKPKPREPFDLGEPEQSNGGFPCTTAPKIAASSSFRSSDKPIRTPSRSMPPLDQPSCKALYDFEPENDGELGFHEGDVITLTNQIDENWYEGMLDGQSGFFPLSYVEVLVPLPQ
inactive: [1] -0.09 | [2] -0.021 | [3] -0.059 | [4] 0.052 | [5] -0.097 | [6] -0.238 | [7] 0.013 | [8] 0.032 | [9] 0.018 | [10] 0.037 | [11] 0.022 | [12] -0.077 | [13] 0.06 | [14] 0.021 | [15] 0.141 | [16] 0.1 | [17] 0.1 | [18] 0.037 | [19] 0.024 | [20] 0.084

RIOK3 (UniProt O14730)
UniProt O14730, sequence (O14730 whole entry, looked up): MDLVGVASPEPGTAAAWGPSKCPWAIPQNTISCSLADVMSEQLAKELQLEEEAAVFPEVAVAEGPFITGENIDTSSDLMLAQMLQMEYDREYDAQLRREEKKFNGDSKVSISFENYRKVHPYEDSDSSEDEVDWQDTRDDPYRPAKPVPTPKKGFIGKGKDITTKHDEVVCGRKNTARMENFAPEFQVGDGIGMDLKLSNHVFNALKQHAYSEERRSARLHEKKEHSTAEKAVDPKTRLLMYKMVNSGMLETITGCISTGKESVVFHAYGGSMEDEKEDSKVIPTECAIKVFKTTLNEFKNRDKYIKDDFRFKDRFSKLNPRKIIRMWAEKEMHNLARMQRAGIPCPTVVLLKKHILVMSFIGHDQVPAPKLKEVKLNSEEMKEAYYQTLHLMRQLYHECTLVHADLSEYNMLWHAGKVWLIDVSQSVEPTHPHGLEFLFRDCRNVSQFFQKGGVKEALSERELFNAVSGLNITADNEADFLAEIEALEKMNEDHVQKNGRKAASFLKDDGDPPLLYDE
inactive: [1] 0.087 | [2] 0.002 | [3] 0.024 | [4] -0.009 | [5] -0.083 | [6] -0.009 | [7] 0.021 | [8] -0.011 | [9] 0.019 | [11] 0.026 | [12] 0.021 | [13] 0.009 | [14] 0.014 | [15] -0.094 | [16] -0.012 | [17] -0.012 | [18] 0.011 | [19] -0.003 | [20] -0.003
active: [10] -0.231

SEH1L isoform 1 (UniProt Q96EE3)
UniProt Q96EE3, sequence (Q96EE3 whole entry, looked up): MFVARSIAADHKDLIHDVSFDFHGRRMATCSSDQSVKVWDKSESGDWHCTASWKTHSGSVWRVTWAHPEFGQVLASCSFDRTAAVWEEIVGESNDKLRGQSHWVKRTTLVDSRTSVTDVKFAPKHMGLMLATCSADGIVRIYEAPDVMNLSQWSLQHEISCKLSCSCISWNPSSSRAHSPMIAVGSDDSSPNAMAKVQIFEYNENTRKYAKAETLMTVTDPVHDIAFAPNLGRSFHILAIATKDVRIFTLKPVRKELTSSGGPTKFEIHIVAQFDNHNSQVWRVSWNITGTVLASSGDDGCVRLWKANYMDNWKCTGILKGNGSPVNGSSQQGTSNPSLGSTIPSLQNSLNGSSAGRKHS
inactive: [1] 0.028 | [2] -0.021 | [3] -0.056 | [4] -0.014 | [5] 0.03 | [6] -0.019 | [7] -0.026 | [8] 0.011 | [9] 0.039 | [10] 0 | [11] -0.004 | [12] 0.015 | [13] 0.005 | [14] -0.019 | [15] 0.011 | [16] 0.005 | [17] 0.048 | [18] -0.033 | [19] 0.005 | [20] 0.008

SACM1L (UniProt Q9NTJ5)
UniProt Q9NTJ5, sequence (Q9NTJ5 whole entry, looked up): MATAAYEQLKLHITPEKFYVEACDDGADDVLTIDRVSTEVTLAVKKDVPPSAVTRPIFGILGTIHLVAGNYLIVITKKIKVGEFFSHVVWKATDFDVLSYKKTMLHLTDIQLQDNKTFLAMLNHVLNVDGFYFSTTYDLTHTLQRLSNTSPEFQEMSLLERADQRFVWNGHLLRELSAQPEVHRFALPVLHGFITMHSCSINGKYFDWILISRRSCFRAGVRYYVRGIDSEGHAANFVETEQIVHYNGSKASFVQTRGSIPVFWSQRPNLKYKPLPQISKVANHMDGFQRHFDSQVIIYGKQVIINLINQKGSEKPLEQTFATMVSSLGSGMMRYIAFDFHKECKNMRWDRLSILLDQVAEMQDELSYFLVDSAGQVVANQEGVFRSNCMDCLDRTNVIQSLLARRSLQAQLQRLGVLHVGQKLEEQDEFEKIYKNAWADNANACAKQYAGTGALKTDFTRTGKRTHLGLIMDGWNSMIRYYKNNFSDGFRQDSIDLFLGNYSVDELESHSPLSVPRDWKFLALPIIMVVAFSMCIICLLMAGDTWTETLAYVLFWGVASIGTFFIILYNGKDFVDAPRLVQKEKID
inactive: [1] 0.008 | [2] -0.031 | [3] -0.022 | [4] 0.064 | [5] -0.007 | [7] -0.01 | [8] -0.042 | [9] -0.035 | [10] 0.029 | [11] 0.08 | [12] -0.024 | [13] -0.004 | [14] 0.031 | [15] -0.03 | [16] 0.052 | [17] 0.069 | [18] 0.043 | [19] 0.028 | [20] 0.049
active: [6] -0.262

RGS10 (UniProt O43665)
inactive: [1] 0.046 | [2] 0.047 | [3] -0.024 | [4] 0.026 | [5] -0.025 | [6] -0.057 | [7] -0.004 | [8] 0.087 | [9] -0.008 | [10] 0.015 | [11] -0.012 | [12] -0.02 | [13] -0.02 | [14] -0.041 | [15] -0.012 | [16] 0.048 | [17] 0.034 | [18] 0.02 | [19] 0.026 | [20] 0.016

SFXN5 (UniProt Q8TD22)
UniProt Q8TD22, sequence (Q8TD22 whole entry, looked up): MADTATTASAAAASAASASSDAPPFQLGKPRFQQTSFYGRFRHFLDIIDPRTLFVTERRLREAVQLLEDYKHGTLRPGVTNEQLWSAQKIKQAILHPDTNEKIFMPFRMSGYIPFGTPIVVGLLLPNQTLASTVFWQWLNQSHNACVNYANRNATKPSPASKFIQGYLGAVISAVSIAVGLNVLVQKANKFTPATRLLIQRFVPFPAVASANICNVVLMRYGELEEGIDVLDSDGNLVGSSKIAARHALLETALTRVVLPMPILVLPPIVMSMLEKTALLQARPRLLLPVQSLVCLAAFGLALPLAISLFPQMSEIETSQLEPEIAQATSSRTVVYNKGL
inactive: [1] 0.225 | [2] -0.048 | [3] -0.013 | [4] -0.001 | [5] -0.175 | [6] -0.083 | [7] 0.187 | [8] 0.03 | [9] 0.008 | [10] 0.09 | [11] -0.013 | [12] 0 | [13] 0.049 | [14] 0.024 | [15] -0.026 | [16] 0.135 | [17] 0.012 | [18] 0.012 | [19] 0.124 | [20] 0.057

RAB33B (UniProt Q9H082)
UniProt Q9H082, sequence (Q9H082 whole entry, looked up): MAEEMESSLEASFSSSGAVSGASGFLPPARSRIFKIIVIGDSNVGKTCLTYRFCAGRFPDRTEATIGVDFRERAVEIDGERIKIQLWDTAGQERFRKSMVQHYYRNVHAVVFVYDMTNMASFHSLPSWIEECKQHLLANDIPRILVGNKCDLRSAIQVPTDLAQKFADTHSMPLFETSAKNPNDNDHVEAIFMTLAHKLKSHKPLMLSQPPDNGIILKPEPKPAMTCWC
inactive: [1] 0.072 | [2] 0.016 | [3] -0.019 | [4] -0.092 | [5] 0.027 | [6] 0.113 | [7] 0.112 | [8] -0.015 | [9] -0.011 | [10] -0.002 | [11] -0.028 | [12] -0.026 | [13] -0.028 | [14] -0.071 | [15] -0.004 | [16] -0.083 | [17] -0.038 | [18] -0.065 | [19] -0.012 | [20] 0.031

RPS9 (UniProt P46781)
inactive: [1] -0.1 | [2] -0.025 | [3] 0.108 | [4] 0.125 | [5] 0.047 | [6] -0.025 | [7] 0 | [8] 0.206 | [9] 0.005 | [11] 0.039 | [12] 0 | [13] -0.073 | [14] -0.016 | [15] 0.104 | [16] -0.107 | [17] -0.066 | [18] 0.087 | [19] 0.038 | [20] -0.114
active: [10] -0.585

RPS6KA3 (UniProt P51812)
UniProt P51812, sequence (P51812 whole entry, looked up): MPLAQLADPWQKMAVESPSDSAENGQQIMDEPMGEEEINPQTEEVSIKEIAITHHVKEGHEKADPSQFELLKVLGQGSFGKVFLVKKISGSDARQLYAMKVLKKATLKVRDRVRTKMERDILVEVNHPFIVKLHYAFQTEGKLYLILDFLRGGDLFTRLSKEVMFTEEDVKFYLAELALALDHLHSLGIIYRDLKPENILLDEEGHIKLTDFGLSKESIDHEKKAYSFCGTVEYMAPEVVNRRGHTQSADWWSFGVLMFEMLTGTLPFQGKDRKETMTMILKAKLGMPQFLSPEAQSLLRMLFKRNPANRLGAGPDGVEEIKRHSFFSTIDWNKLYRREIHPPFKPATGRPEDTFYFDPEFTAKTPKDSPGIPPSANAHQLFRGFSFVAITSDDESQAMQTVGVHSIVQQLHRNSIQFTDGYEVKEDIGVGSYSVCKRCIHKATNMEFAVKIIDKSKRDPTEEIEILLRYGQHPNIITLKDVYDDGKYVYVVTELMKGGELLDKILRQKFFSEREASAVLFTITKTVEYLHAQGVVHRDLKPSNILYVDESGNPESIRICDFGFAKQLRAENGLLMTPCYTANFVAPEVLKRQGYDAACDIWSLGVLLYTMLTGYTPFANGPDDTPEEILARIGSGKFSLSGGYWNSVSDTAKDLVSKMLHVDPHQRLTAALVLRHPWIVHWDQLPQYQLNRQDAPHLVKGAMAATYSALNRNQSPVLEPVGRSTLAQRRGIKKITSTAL
active: [4] -0.359
inactive: [1] 0.03 | [2] -0.048 | [3] -0.194 | [5] -0.061 | [6] -0.076 | [7] 0.121 | [8] 0.011 | [9] 0.01 | [10] 0.001 | [11] -0.072 | [12] -0.157 | [13] 0.021 | [14] 0.01 | [15] 0.015 | [16] 0.001 | [17] 0.016 | [18] 0.042 | [19] -0.227 | [20] 0.06

RPS4X (UniProt P62701)
active: [10] -0.679
inactive: [1] -0.129 | [2] 0.025 | [3] 0.126 | [4] 0.106 | [5] 0.003 | [6] -0.025 | [7] 0.074 | [8] 0.273 | [9] 0.048 | [11] 0.019 | [12] 0 | [13] -0.027 | [14] -0.055 | [15] 0.214 | [16] -0.106 | [17] -0.08 | [18] 0.213 | [19] 0.021 | [20] -0.101

SEC23A (UniProt Q15436)
UniProt Q15436, sequence (Q15436 whole entry, looked up): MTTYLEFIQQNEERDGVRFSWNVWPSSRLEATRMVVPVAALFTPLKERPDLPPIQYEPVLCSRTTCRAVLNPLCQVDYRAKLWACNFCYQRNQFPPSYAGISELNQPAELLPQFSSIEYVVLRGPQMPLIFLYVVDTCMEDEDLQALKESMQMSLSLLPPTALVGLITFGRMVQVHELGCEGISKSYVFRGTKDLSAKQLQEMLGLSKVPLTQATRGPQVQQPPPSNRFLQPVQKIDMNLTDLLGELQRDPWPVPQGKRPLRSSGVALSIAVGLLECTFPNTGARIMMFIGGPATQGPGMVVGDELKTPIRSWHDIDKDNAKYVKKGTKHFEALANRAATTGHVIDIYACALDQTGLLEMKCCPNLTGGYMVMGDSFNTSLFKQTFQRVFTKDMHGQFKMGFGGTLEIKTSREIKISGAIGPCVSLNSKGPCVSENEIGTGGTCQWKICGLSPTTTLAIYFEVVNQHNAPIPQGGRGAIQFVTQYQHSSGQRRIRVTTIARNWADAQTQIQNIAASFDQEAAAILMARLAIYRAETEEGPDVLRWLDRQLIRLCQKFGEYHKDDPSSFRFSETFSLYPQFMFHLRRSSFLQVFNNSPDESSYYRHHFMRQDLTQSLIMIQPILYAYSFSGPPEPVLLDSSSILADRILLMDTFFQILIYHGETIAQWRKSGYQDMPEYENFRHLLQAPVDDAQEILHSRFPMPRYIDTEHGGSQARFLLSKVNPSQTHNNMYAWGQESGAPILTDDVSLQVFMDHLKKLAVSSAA
inactive: [1] 0.06 | [2] 0 | [3] 0.077 | [4] 0.026 | [5] -0.123 | [6] -0.014 | [7] -0.006 | [8] -0.004 | [9] 0.024 | [10] 0.121 | [11] 0.005 | [12] -0.067 | [13] -0.027 | [14] -0.041 | [15] 0.008 | [16] 0.049 | [17] 0.06 | [18] 0.003 | [19] -0.025 | [20] 0.027

RRAGC (UniProt Q9HB90)
inactive: [1] 0.033 | [2] -0.009 | [3] -0.057 | [4] -0.056 | [5] 0.004 | [6] -0.18 | [7] 0.068 | [8] -0.008 | [9] 0.024 | [10] 0.034 | [11] 0.005 | [12] 0.003 | [13] 0.017 | [14] 0.008 | [15] -0.07 | [16] -0.027 | [17] 0.047 | [18] -0.048 | [19] 0.052 | [20] -0.011

RPL38 (UniProt P63173)
inactive: [1] 0.014 | [2] 0.01 | [3] 0 | [4] 0.043 | [5] 0.113 | [6] 0 | [7] 0.124 | [8] 0.07 | [9] 0.013 | [10] -0.026 | [11] 0.032 | [12] 0.017 | [13] -0.038 | [14] -0.045 | [15] 0.075 | [16] -0.003 | [17] 0.006 | [18] 0.069 | [19] -0.054 | [20] -0.025

RAB5IF isoform 5 (UniProt Q9BUV8)
UniProt Q9BUV8, sequence (Q9BUV8 whole entry, looked up): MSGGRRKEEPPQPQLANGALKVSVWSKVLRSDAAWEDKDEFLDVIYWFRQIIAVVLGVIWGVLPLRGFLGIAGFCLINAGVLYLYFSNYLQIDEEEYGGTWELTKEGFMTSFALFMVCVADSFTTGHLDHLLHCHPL
inactive: [1] -0.082 | [2] 0.031 | [3] 0.048 | [4] 0.3 | [5] 0.021 | [6] -0.187 | [7] -0.143 | [8] -0.105 | [9] -0.12 | [10] -0.036 | [11] 0.044 | [12] 0.01 | [13] -0.042 | [14] 0.247 | [15] -0.143 | [16] 0.047 | [17] 0.012 | [18] 0.244 | [19] -0.007 | [20] -0.003
